Reference: PubChem BioAssay (NCI)
Compounds without any hit were thinned out: in the full panel of roughly 83,000, 20% have a hit.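 Step 1: grow cells in 96-well plates. Step 2: add test compound at a single concentration. Step 3: incubate 48 h. Step 4: record percent growth.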 Unmarked numbers belong to inactive results. The source made the active and inactive calls. How the source made its calls: active means growth percent below 10; inactive means the rest.

Tests used:
Experiment in all cases: NCI-60 one-dose screen, 48 h (100 = growth as untreated, 0 = no growth, -100 = all killed)
Conditions in all cases: 10 µM unless noted
SK-MEL-2 melanoma = system: SK-MEL-2 melanoma
EKVX NSCLC = system: EKVX NSCLC
SN12C renal = system: SN12C renal
UO-31 renal = system: UO-31 renal
ACHN renal = system: ACHN renal
CAKI-1 renal = system: CAKI-1 renal
A498 renal = system: A498 renal
CCRF-CEM leukemia = system: CCRF-CEM leukemia
MOLT-4 leukemia = system: MOLT-4 leukemia
SR leukemia = system: SR leukemia
RPMI-8226 leukemia = system: RPMI-8226 leukemia
OVCAR-8 ovarian = system: OVCAR-8 ovarian
OVCAR-5 ovarian = system: OVCAR-5 ovarian
OVCAR-4 ovarian = system: OVCAR-4 ovarian
SK-OV-3 ovarian = system: SK-OV-3 ovarian
IGROV1 ovarian = system: IGROV1 ovarian
OVCAR-3 ovarian = system: OVCAR-3 ovarian
HS 578T breast = system: HS 578T breast
NCI/ADR-RES ovarian = system: NCI/ADR-RES ovarian
TK-10 renal = system: TK-10 renal

| Compound | growth (SK-MEL-2 melanoma) | growth (EKVX NSCLC) | growth (SN12C renal) | growth (UO-31 renal) | growth (ACHN renal) | growth (CAKI-1 renal) | growth (A498 renal) | growth (CCRF-CEM leukemia) | growth (MOLT-4 leukemia) | growth (SR leukemia) | growth (RPMI-8226 leukemia) | growth (OVCAR-8 ovarian) | growth (OVCAR-5 ovarian) | growth (OVCAR-4 ovarian) | growth (SK-OV-3 ovarian) | growth (IGROV1 ovarian) | growth (OVCAR-3 ovarian) | growth (HS 578T breast) | growth (NCI/ADR-RES ovarian) | growth (TK-10 renal) [%] |
| --- | --- | --- | --- | --- | --- | --- | --- | --- | --- | --- | --- | --- | --- | --- | --- | --- | --- | --- | --- | --- |
| O=C(NNC(=O)c1ccc(NC(=O)c2ccccn2)cc1)Nc1ccc2ccccc2c1 | 114% | 113% | 101% | 82.5% | 104% | 106% | 137% | 104% | 108% | 126% | 109% | 102% | 121% | 106% | 115% | 109% | 126% | 111% | 106% | – |
| CCc1n(Cc2ccc3ccccc3n2)cc[n+]1Cc1ccc2ccccc2n1 | -27.3% (active) | 31.9% | 10.7% | 89.5% | 93.3% | 98% | 84.9% | 28.1% | 28.6% | 30.2% | -1.65% (active) | 27.1% | 43.2% | 14.5% | 33.4% | 30% | 14.2% | 44.8% | 104% | – |
| O=c1c2ccccc2c(=O)c2c1sc1c(=O)c3ccc(O)cc3c(=O)c12 | -60.2% (active) | -57.7% (active) | -88.2% (active) | -52% (active) | -77.3% (active) | -68.5% (active) | -98.3% (active) | -23.3% (active) | -40.1% (active) | -16.6% (active) | -38.6% (active) | -11.5% (active) | -74.7% (active) | -90.2% (active) | -92.1% (active) | -24% (active) | -57.1% (active) | -5.23% (active) | -14.1% (active) | – |
| CN(Cc1cc(Br)cc(Br)c1O)Cc1cc(Br)cc(Br)c1O | 51% | 54.8% | 45.1% | 23.4% | 31.4% | 24.6% | 66.5% | 18.2% | 21.5% | 33.8% | 27.6% | 16.6% | 68.9% | 15.7% | 56.4% | 29.9% | 4.97% (active) | 58.9% | – | – |
| Cc1ccc2nc(-c3ccc(C(=O)NNC(=S)Nc4ccccc4)cc3)[nH]c2c1 | 112% | 93.2% | 93.9% | 89.8% | 99.6% | 95.3% | 46.6% | 88.8% | 83.3% | 88.6% | 85.1% | 95.7% | – | 88.2% | 98.3% | 86.4% | 95% | 111% | 100% | – |
| COc1cc(C(=O)c2c(-c3ccccc3)oc3c(OC)cccc23)cc(OC)c1OC | 53% | 35.3% | 22.1% | 28.2% | 17.7% | 19.6% | – | 10.2% | 11.4% | 6.57% (active) | 17.6% | 17.2% | 39.8% | – | 44.2% | 12.3% | -13.2% (active) | 2.09% (active) | 11.9% | 61.4 |
| CC(C)(C)n1cc(-c2ccnc(NCCCNS(=O)(=O)c3ccc(C(F)(F)F)cc3)c2)c(-c2cccc(F)c2)n1 | 93.6% | 78.7% | 82.8% | 78% | 85.7% | 90.3% | – | 73.8% | 65.3% | 25.2% | 55.9% | 83.1% | 85.4% | – | 94.2% | 84.1% | 95% | 95% | 76.5% | 108 |
| Cc1ccc(-c2nc3nc(-c4ccccc4)nc(N4CCCN(S(C)(=O)=O)CC4)c3o2)cc1 | 86.2% | 93.7% | 71.8% | – | 46.1% | 63.4% | – | 63.9% | 56.3% | 30.8% | 92.5% | 50.7% | 92.5% | 48.2% | 81.3% | 75.7% | – | 86.5% | 56.2% | 66.9 |
| CCCCNc1nnc2n(Cc3ccccc3)c(=O)c3c4c(sc3n12)CCCC4 | 41.6% | 60.8% | 46% | – | 40.8% | 42.6% | 45.4% | 59.2% | 10.4% | 9.01% (active) | 34.4% | 46.2% | 106% | 71.7% | 62.5% | 46.7% | 49.2% | 71.5% | 55.7% | 59.3 |
| CCN1CCN(CCNc2nccc(-c3c(-c4ccc(F)c(OC)c4)nc4sccn34)n2)S1(=O)=O | 37.7% | 88.5% | 70.8% | – | 59.6% | 77.5% | 102% | 59.5% | 81.8% | 45.3% | 68.7% | 77.2% | 114% | 92% | 87.5% | 74.4% | 85.5% | 77.7% | 103% | 118 |
